Source: PubChem
DT40 TDP1 no CPT = qHTS for Inhibitors of human tyrosyl-DNA phosphodiesterase 1 (TDP1): qHTS in cells in absence of CPT; DT40 Tdp1-/- hTDP1 cells, no CPT, ATP luminescence, 48 h; Potency, µM (titrated, usually from 46.2 µM), inactives show at the top dose activity change, negative = growth inhibition, hits mostly inhibitors; 420,000 compounds, 15% hits; AID 686978, 2013; note: nearly all actives have a fitted effect of over 55% in size
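Chicken DT40 Tdp1-/- cells complemented with human TDP1, screened without camptothecin (DMSO vehicle only), 400 cells/well. Compounds pin-transferred, cells incubated at 37 °C for at least 48 hr. Growth read as ATP-dependent luminescence (CellTiter-Glo, 30 min at RT).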
VDR inh = blocks the human vitamin D receptor. 400,000 compounds, 0.93% hits. Potency, µM, inactives show max response, negative = inhibition, usual class: inhibitors. AID 504847. VDR-SRC2-3 peptide fluorescence polarization, 2 h. P11473
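Fluorescence polarization assay measuring small-molecule disruption of VDR binding to the coregulator peptide SRC2-3. Compounds were pin-transferred (23 nl) into the reagent mix and incubated 2 h at room temperature before reading.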
TDP1 cell CPT = DT40-hTDP1 cell growth loss with CPT. chicken DT40 Tdp1-/-;hTDP1 cells + 20 nM CPT, ATP luminescence, 48 h. 420,000 compounds, 12% hits. AID 686979. Potency, µM (highest dose often 46.2 µM), inactives show top-dose activity change, negative = growth inhibition, usual class: inhibitors; note: nearly all actives have a fitted effect of over 55% in size
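Chicken DT40 Tdp1-/- cells stably complemented with human TDP1 were seeded at 400 cells/well in medium containing 20 nM camptothecin, exposed to pin-transferred compounds, and grown at 37 °C for at least 48 hr. Viability was read as ATP luminescence.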
KAT2A inh = inhibitors of human GCN5L2 histone acetyltransferase. GCN5L2 HAT assay, ThioGlo1 CoA-SH fluorescence. AID 504327. Q92830. Potency, µM (highest dose often 58.9 µM), inactives show at the highest dose activity change, negative = inhibition, usual class: inhibitors. 390,000 compounds, 0.21% hits
Target sequence (Q92830 whole entry, looked up): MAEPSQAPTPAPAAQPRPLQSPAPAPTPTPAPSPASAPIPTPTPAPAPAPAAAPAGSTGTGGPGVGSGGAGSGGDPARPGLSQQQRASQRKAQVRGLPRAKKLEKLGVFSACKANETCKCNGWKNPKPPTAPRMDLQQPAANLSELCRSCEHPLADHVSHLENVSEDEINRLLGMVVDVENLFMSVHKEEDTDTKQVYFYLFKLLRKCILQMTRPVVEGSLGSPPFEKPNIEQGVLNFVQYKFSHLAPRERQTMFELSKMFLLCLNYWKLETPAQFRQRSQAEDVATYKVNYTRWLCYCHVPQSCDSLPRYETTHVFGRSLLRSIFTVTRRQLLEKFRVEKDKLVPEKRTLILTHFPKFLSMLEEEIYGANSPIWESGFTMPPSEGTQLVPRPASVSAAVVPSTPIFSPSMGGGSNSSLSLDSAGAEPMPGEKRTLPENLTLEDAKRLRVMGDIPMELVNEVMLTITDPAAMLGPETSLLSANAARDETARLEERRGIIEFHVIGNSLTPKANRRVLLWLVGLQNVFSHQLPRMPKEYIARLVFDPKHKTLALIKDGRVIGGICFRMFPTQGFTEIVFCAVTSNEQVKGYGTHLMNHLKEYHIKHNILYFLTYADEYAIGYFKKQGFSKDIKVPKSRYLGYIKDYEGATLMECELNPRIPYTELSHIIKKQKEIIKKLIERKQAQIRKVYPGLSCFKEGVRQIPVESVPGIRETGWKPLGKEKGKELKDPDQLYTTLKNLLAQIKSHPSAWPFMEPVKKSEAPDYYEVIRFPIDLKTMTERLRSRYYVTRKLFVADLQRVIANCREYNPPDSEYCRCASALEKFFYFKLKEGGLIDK
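Preincubate 20nM GCN5L2 with compound 15 min, RT → add 50uM ThioGlo1 + 75uM H3(1-25) + 70uM acetyl-CoA → read fluorescence 0 and 20 min. Primary qHTS; fluorescent artifacts likely.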
PLK1 PBD block = inhibitors of human PLK1 polo-box domain binding. Potency, µM, inactives show max response, negative = inhibition, actives largely listed as inhibitors. AID 720504. Plk1 PBD binding of FITC phosphopeptide, fluorescence polarization. P53350. 360,000 compounds, 2.8% hits; note: series mostly up to about 57 µM; nearly all actives have a fitted effect of over 65% in size
TDP1 inh = inhibitors of human tyrosyl-DNA phosphodiesterase TDP1; recombinant TDP1, AlphaScreen DNA substrate cleavage; Potency, µM (highest dose often 130 µM), without a hit: top-dose activity change, negative = inhibition, most hits filed as inhibitors; 350,000 compounds, 0.28% hits; AID 485290; note: nearly all actives have a fitted effect of over 40% in size
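AlphaScreen read-out: signal falls as enzyme removes the 3' tyrosine-FITC from a 5'-biotinylated DNA oligo (15 nM, 5 min, RT). Enzyme was E. coli-made recombinant Tdp1 at 1 nM, exposed to compound for 15 min beforehand; beads 10 ug/ml, 10 min.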
* = called active by the depositor; ? = inconclusive; · = no result given; ! = a repeat was not active. Rows were chosen to be rich in hits. Some 18% of all compounds tested hit in one or more screens of this group. Calls come from the whole dose curve; as a rule, active = well fitted curve in the direction sought with a large enough effect; inconclusive = small, poorly fitted or top-dose-only effect, or another doubt; inactive = no such curve, though single readings can be large; an effect the other way counts as inactive or inconclusive. % is set by controls: 0 for no effect and ±100 for the full control effect; potency is the fitted concentration of half-maximal effect.

SMILES	DT40 TDP1 no CPT	VDR inh	TDP1 cell CPT	KAT2A inh	PLK1 PBD block	TDP1 inh
CC(C)c1ccc(NC(=O)Nc2nc(C(C)N)cs2)cc1 (centres undefined)	15µM*	·	15µM*	·	1%	·
CC1CC(C)CN(S(=O)(=O)c2ccc3c(c2)CC(C)N3C(=O)C2CC2)C1 (centres undefined)	15µM*	3%	18µM*	-5%	-3%	1%
O=C(NCc1ccc(Cl)cc1)c1ccc(CS(=O)Cc2cccc(Cl)c2)o1 (centres undefined)	?	24%	?	-1%	-5%	2%
CC(=O)Nc1ccc(NCCc2ccco2)cc1	1%	·	7%	·	0%	·
CCn1ccc2cc(S(=O)(=O)N3CCC(C(=O)NCCc4ccccc4Cl)CC3)ccc21	?	0%	?	3%	·	5%
Cc1ccc(OCC(=O)NCC2(N3CCOCC3)CCCCC2)cc1C	16µM*	6%	21µM*	-4%	·	-2%
CCOc1ccc(NC(=O)CCc2c(C)nn(-c3ccc(N4CCCCC4)nn3)c2C)cc1	?	-6%	?	-20%	-18%	3%
CC1CCc2nc(-c3cc4ccc(O)cc4oc3=O)sc2C1 (centres undefined)	?	-18%	-8%	·	·	0%
CCCN1C(=O)SC(CC(=O)Nc2ccccc2)C1=O (centres undefined)	?	-7%	23µM*	-3%	-10%	2%
CC(=O)Oc1ccc(Cl)cc1CN(C(C)=O)C1CCCCC1	?	-19%	23µM*	·	-3%	·
CC(=O)NO	1.7µM*!	0%	?	14%	-4%	11%
Cc1ccc(-n2c(-c3ccco3)nc3c(cnn3-c3ccc(C)cc3)c2=O)cc1	4.1µM*	-5%	?	-3%	-1%	2%
CCC(C)(C)C1CCc2[nH]nc(C(=O)NCc3ccccn3)c2C1 (centres undefined)	23µM*	-8%	15µM*	1%	-7%	-2%
CCC(=O)N1CCc2cc(OC)c(OC)cc2C1COc1ccc(C(=O)OC)cc1 (centres undefined)	?	8%	?	-10%	-6%	1%
Cc1ccc(-n2c(O)c(/C=N/Nc3ccc(S(=O)(=O)N4CCOCC4)cc3[N+](=O)[O-])c3ccccc3c2=O)c(C)c1	12µM*	?	21µM*	-29%	?	11%
N#Cc1c(-c2ccccc2)nc(SCc2ccc(Cl)cc2)[nH]c1=O	-26%	79µM*	-2%	-28%	?	·
O=C(OCc1ccccc1)c1c(-c2ccccc2)oc2c1C(OCCO)CCC2 (centres undefined)	16µM*	·	?	·	-6%	·
COc1ccc2[nH]cc(CCNC(=O)c3cnn(-c4ccccc4Cl)c3C3CCN(C(=O)OC(C)(C)C)CC3)c2c1	10µM*	-4%	13µM*	-25%	·	5%
O=C(N/N=C/c1cc([N+](=O)[O-])ccc1Cl)c1cc(-c2ccccc2)nc2ccccc12	?	10%	?	-8%	4%	·
Clc1ccc(CN=C(Nc2ccccc2)NC2CCCCC2)cc1	23µM*	4%	18µM*	-18%	-12%	·
CCCCNC(=O)n1c(SC)nc2ccccc21	-29%	-6%	?	-5%	?	2%
Cc1ccc(C(=O)Nc2cccc(NC(=O)CN3CCCCC3)c2)cc1	?	-7%	?	-7%	-6%	·
O=C(COc1ccc2ccccc2c1)Nc1ccncc1	16µM*	10%	?	12%	-3%	1%
CCO[C@H]1OC(C(=O)N2CCOCC2)=C[C@@H](c2cn(C(C)=O)c3ccccc23)[C@@H]1CCCO	-20%	7%	-17%	-4%	9%	0%
O=Cc1sc(N2CCOCC2)nc1-c1ccccc1	·	·	·	-21%	·	-5%
